Screening results (PubChem)
GLP1R cytotox: cytotoxicity in counter-screen for GLP-1R inverse agonists. HEK293 cAMP-luciferase reporter cells, luminescence, 24 h. 410,000 tested, 0.13% active. AID 624418. Potency, µM (top dose mostly 38.3 µM), for the others: at the highest dose activity change, negative = inhibition, most hits filed as inhibitors;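 note: loss of luciferase light is scored as toxicity; % is set by controls: 0 for no effect and ±100 for the full control effect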
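Quantitative HTS format, 1536 wells, 200 cells/uL seeded. Compounds: 23 nL, 24 h, 37 °C. Detection: luciferase reagent, luminescence at 12 min RT; decreased signal taken as cytotoxic.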
PTHR1 agonist: PTHR1 (human) receptor agonism | Q03431 | HEK293 GP2 PTHR1 cells, GloSensor cAMP luminescence, 1 h | Potency, µM (highest dose often 115 µM), without a hit: at the top dose activation, hits mostly activators | 410,000 tested, 0.075% active | AID 743266; note: nearly all actives have a fitted effect of over 55% in size
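HEK-293-derived GP2 cells expressing PTHR1 and a GloSensor cAMP reporter, 3,000/well, plated overnight, given luciferin plus IBMX (each 0.5 mM as added) for 1 h at 37 °C, then compound for 1 h at 37 °C. Luminescence was read after 15 min at room temperature.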
GLP-1R agonist: GLP-1 receptor (human) agonism; HEK293 GLP-1R CRE-luciferase, luminescence, 4-6 h; cells express a hypersensitive GLP-1R form; Potency, µM (doses to about 45.6 µM), inactives show top-dose activation, actives largely listed as activators; 380,000 tested, 0.007% active; P43220; AID 624172; note: % of control where 0% means no effect
Target sequence (P43220 whole entry, looked up): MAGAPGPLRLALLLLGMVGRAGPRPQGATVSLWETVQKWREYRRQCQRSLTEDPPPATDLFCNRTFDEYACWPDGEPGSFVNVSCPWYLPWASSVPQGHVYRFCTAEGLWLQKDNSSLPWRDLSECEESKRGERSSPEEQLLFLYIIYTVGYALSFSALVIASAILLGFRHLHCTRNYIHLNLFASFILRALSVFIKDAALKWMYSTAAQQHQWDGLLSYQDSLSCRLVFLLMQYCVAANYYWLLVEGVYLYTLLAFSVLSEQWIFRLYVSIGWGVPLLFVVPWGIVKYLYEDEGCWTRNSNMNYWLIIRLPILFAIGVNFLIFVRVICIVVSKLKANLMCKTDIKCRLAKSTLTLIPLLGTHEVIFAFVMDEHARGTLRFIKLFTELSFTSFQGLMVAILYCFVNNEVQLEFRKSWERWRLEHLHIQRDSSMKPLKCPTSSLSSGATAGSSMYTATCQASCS
GLP1R inv ag: GLP-1 receptor (human) inverse agonism | HEK293 GLP-1R CRE-luciferase, luminescence, 24 h; GLP-1R form is constitutively active | P43220 | Potency, µM (series often up to 38.3 µM), without a hit: top-dose activity change, negative = inhibition, usual class: inhibitors | 410,000 tested, 1.6% active; note: % is set by controls: 0 for no effect and ±100 for the full control effect; nearly all actives have a fitted effect of over 55% in size
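HEK293 cells stably co-expressing constitutively active GLP-1R and a cAMP-responsive luciferase reporter were seeded in DMEM with 10% Nu serum, given compounds after 12 h, and incubated 24 h at 37 deg C. Luminescence was then read.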
The depositor's hits bear a star; i = inactive; u = inconclusive; x = no result given; [ ] = remark or other dose. Sampled rows, rich in hits. Any-hit rate of the full collection: about 1.7%. Calls come from the whole dose curve; as a rule, active = well fitted curve in the direction sought with a large enough effect; inconclusive = small, poorly fitted or top-dose-only effect, or another doubt; inactive = no such curve, though single readings can be large; an effect the other way counts as inactive or inconclusive. Potency is the fitted concentration of half-maximal effect.

SMILES	GLP1R cytotox	PTHR1 agonist	GLP-1R agonist	GLP1R inv ag
CCc1ccc(NC(=O)CC(NCc2cccnc2)C(=O)O)cc1 (stereo unspecified)	11%	-10%	x	1%
O=C(NCc1ccccc1)C(CCc1ccccc1)n1c(=O)c(-c2cc3ccccc3[nH]2)nc2ccccc21 (stereo unspecified)	455%	i	x	5.6µM*
O=C(C(=O)N1CCN(c2cccc(Cl)c2)CC1)c1c[nH]c2ccccc12	-22%	i	-2%	8.9µM*
CCc1ccc(N(CC)C(=O)Cn2nc(Cc3cccnc3)c3ccccc3c2=O)cc1	1%	i	x	-20%
COc1ccc(C2c3[nH]c4ccc(OC)cc4c3CCN2C(=O)Nc2ccccc2)cc1 (stereo unspecified)	-15%	-76%	x	5.6µM*
CN1CCN(c2ncc3c(n2)CCN(Cc2ccc(Br)s2)C3)CC1	-21%	17%	x	3.2µM*
Cc1cc(C)c(NC(=O)Nc2sc3nc4n(c(=O)c3c2C)CCC(C)CC4)c(C)c1 (stereo unspecified)	8%	-5%	x	-5%
CCCC1=Nc2cc(C(=O)NCCc3ccccc3)ccc2Sc2ccc(C)cc21	u	-67%	-6%	u
CCOc1ccc(NC(=S)N(CCc2c(C)[nH]c3ccc(C)cc23)Cc2ccco2)cc1	14%	i	-5%	7.9µM*
O=[N+]([O-])c1ccc(OC/C=C2\Oc3ccc([N+](=O)[O-])cc3C2N2CCOCC2)cc1 (stereo unspecified)	-24%	-11%[57.5 µM]	13%	u
CCOC(=O)C(=NCC1CCCO1)NNc1cc(Cl)ccc1Cl (stereo unspecified)	5%	-41%	20%	11µM*
CCn1ncc(Br)c1C(=O)Nc1ccn(C23CC4CC(CC(C4)C2)C3)n1	8%	-32%	15%	7.9µM*
O=C(NCCC1=CCCCC1)c1cc(COc2ccc(F)cc2Cl)on1	-11%	-1%	3%	5µM*
Cc1ccc(CNC(=O)CN2C(=O)CCc3cc(S(=O)(=O)N4CCCCC4)ccc32)cc1	5%	-5%	x	0%
CCOC(=O)c1cccc(N2C(=O)C3C4C=CC(CC4)C3C2=O)c1 (stereo unspecified)	-6%	-9%	4%	3.2µM*
CCCC1OC(c2cc3c(cc2Cl)OCO3)OCC1CC (stereo unspecified)	-17%	i	5%	11µM*
COc1ccc(/C=N\NC(=O)c2ccccc2)cc1COc1ccc(F)cc1	-8%	-18%	-5%	7.9µM*
CCCCCCCCN1C(=O)[C@H](CC(=O)NCc2cccc(C(F)(F)F)c2)C[C@@]2(C(=O)OC)CCCCC=C12	u	-15%	3%	10µM*
Cc1cccc(OC(C)C(=O)Nc2cc(S(=O)(=O)N3CCCCC3)ccc2C)c1 (stereo unspecified)	0%	-12%	3%	u
CCOC(=O)C1CCCN(C(=O)c2cc(-c3ccncc3)nc3ccccc23)C1 (stereo unspecified)	-6%	-14%	6%	-1%
CN(CCOc1cccc(C(F)(F)F)c1)Cc1ccccc1	u	-6%	4%	10µM*
Cc1ccc(OCC(=O)NCC2(N3CCN(C)CC3)CCCCC2)cc1C	-48%	4%	x	11%
CCOC(=O)N1CCN(Cc2nc3cc(NC(=O)c4ccc([N+](=O)[O-])cc4)ccc3n2C(C)C)CC1	-18%	-7%	x	u
CC(C)c1ccc(C(=O)CN2C(=O)NC3(CCc4ccccc43)C2=O)cc1 (stereo unspecified)	-1%	-41%	-1%	2.5µM*
CCC(=O)O[C@H]1C(O[C@@H]2C(C)[C@H](O[C@H]3C[C@@](C)(OC)C(O)C(C)O3)C(C)C(=O)OC(CC)[C@@](C)(O)C(O)[C@H](C)C(=O)C(C)C[C@]2(C)O)OC(C)CC1N(C)C (stereo partly specified)	x	x	2%	x
SMILES	GLP1R cytotox	PTHR1 agonist	GLP-1R agonist	GLP1R inv ag
Cc1ccnc2c1ccc1ccccc12	5%	-17%	-1%	10%
COC(=O)CC1(C(=O)OC)Oc2ccc(Br)cc2C(=O)N1c1cccc(Cl)c1Cl (stereo unspecified)	u	-14%	4%	u
CN(C)CCCNC(=O)C(=O)Nc1ccc2c(c1)N(S(=O)(=O)c1cccs1)CCC2	-28%	-13%	-3%	-72%
Cc1ccc(S(=O)(=O)C(CNC(=O)COc2ccccc2)c2ccco2)cc1 (stereo unspecified)	-10%	-9%	x	8%
O=C(Oc1cccc2cccnc12)c1cccs1	-6%	i	29%	u
COc1cccc(-c2nn(-c3ccccc3)cc2C(=O)Nc2nccs2)c1	-27%	-4%	-10%	7.1µM*
CCOc1ccccc1C(=O)N[C@H](C(=O)Nc1nc2c(s1)CCCC2)C(C)C	u	i	21%	10µM*
O=C(O)c1ccc(N/N=C/c2c(F)cccc2Cl)cc1	-2%	-40%	-5%	5µM*
CC1(C)CC[C@]2(C(=O)n3ccnc3)CC[C@]3(C)[C@H](C(=O)C=C4[C@@]5(C)C=C(C#N)C(=O)C(C)(C)[C@@H]5CC[C@]43C)[C@@H]2C1	-10%	-1%	-2%	2.5µM*
Cc1ccc(C2=NC(c3ccc(F)cc3)=Nc3ccc(C)cc3N2)cc1	1%	-2%	x	-21%
CCN(CC)C1CCN(C(=O)c2cc(COc3ccccc3SC)on2)C1 (stereo unspecified)	4%	i	-1%	7.1µM*
Cn1c(-c2ccc(F)cc2)cnc1NCc1cc2c(cc1[N+](=O)[O-])OCO2	-28%	i	-1%	u
O=C(c1ccc(Cl)cc1)N1CCN(CCOc2ccccc2)CC1	-7%	-17%	15%	11µM*
Cn1c(=S)c2[nH]c(SCCN3CCCC3)nc2n(C)c1=O	u	13%	-5%	5.6µM*
O=C1CC(O)(c2ccccc2)C(c2ccccc2)=C1c1ccccc1 (stereo unspecified)	-11%	-33%	-5%	10µM*
COc1cccc2cc(C(=O)NCCc3c(C)[nH]c4ccc(Br)cc34)c(=O)oc12	2%	-13%	-6%	4%
CCc1nc2cccnc2n1-c1ccc(CC(=O)Nc2ccccc2Cl)cc1	11%	-45%	x	3%
COc1ccc2nc(SCC(=O)NC3CCCc4ccccc43)[nH]c2c1 (stereo unspecified)	-14%	-25%	-1%	u
CCc1ccc(CNC(=O)c2c(C)oc3ncn(CC(C)C)c(=O)c23)cc1	7%	i	x	1%
Cc1cccc(-c2nc3scc(CCNS(=O)(=O)c4ccc(Oc5ccccc5)cc4)n3n2)c1	-10%	-21%	x	-14%
COc1ccc(CCNC(=O)Cn2c(=O)c3cccn3c3ccc(F)cc32)c(OC)c1	21%	i	x	6%
Cc1nc(SCC(=O)Nc2ccc(Cl)cc2C(F)(F)F)[nH]c(=O)c1Cc1ccccc1	2%	-12%	-2%	6%
Cc1cc(C(=O)CN2C(=O)c3ccccc3S2(=O)=O)c(C)n1-c1ccccc1	8%	-17%[57.5 µM]	-17%	1.4µM*
CCCOC(=O)c1cccc(NC(=O)c2c(-c3ccccc3Cl)noc2C)c1	1%	-80%	x	8.9µM*
